Measured values published in ChEMBL document CHEMBL1157539, “Thousands of chemical starting points for antimalarial lead identification” (Nature, 2010).

system: Plasmodium falciparum; test: GSK_TCMDC: Inhibition of Plasmodium falciparum Dd2 in whole red blood cells, using parasite LDH activity as an index of growth. Test compounds present at 2uM; format: functional

Compound | Inhibition [%]
O=C(NCc1ccccc1)c1ccc(C(=O)NCC2CNCCO2)cc1.O=C(O)C(F)(F)F (stereo not drawn) | 0
COc1cc2c(cc1S(=O)(=O)c1ccc(NC(=O)c3ccc4ccccc4c3)cc1)CCN(C)CC2 | 28
CC(C)Oc1cc2c(cc1NS(=O)(=O)c1ccc(-c3ccc(Cl)cc3)cc1F)CCN(C)CC2.Cl | 2

system: HepG2; test: GSK_TCMDC: Percent inhibition of human HepG2 cell line. Test compounds present at 10uM.; format: functional

Compound | Inhibition [%]
CCCCCCC1(C)N=C(N)N=C(N)C1c1ccc(Cl)c(Cl)c1.Cl (stereo not drawn) | 18
CC(C)N1CCC(N(Cc2ccc(-c3ccc(C(F)(F)F)cc3)cc2)C(=O)Cn2c(SCc3cccc(F)c3F)nc(=O)c3ccccc32)CC1.O=C(O)C(O)C(O)C(=O)O | 74
Cc1[nH]c(C)c(-c2ccc(CCc3ccc(F)cc3F)cc2)c(=O)c1Cl | 5
COc1ccc(C=NN=c2c3ccccc3[nH]c3ccccc23)c2ccccc12 | 9
COc1ccc2c(c1)c(C1CCN(CCCCNC(=O)c3ccc(-c4ccc(C(F)(F)F)cc4)cc3)CC1)cn2C(C)C | 26
O=C(Nc1ccc(Cl)c(Cl)c1)N1CCC(NCc2cccc([N+](=O)[O-])c2)CC1.O=C(O)C(F)(F)F | 8
CCCS(=O)(=O)c1nc(S(=O)(=O)c2ccc(Cl)cc2)c(N2CCCCC2)s1 | 3
Cc1cc(N)c2cc(NC(=O)CCC(=O)Nc3ccc4nc(C)cc(N)c4c3)ccc2n1 | 0
CNCCNCc1cccc(-c2cccc(-c3nc4cccc(C)c4[nH]3)c2)c1.O=C(O)C(F)(F)F | 6
Cc1cc(NCCCN2CCCC2=O)n2c(nc3ccccc32)c1C#N | 4
CC1CCN(CCCNc2ccc(C(=O)Nc3ccc(C(F)(F)F)cc3)cc2[N+](=O)[O-])CC1 | 62
Cl.NC1CCN(CCc2ccc(NS(=O)(=O)c3cccc4ccccc34)cc2)CC1 | 21
CCCCCCN(CCCCCC)CC(O)c1cc(-c2ccc(Cl)cc2)nc2c(C)cc(C)cc12 (stereo not drawn) | 27
FC(F)(F)c1ccc(N2CCCN(Cc3cccc(-c4ccccc4CNCc4ccc5c(c4)OCO5)c3)CC2)nc1.O=C(O)C(F)(F)F | 23
CC(C)(C)c1ccc2[nH]c(-c3ccc(C(=O)NC4CCN(Cc5ccccc5)CC4)s3)nc2c1 | 24
CCCC(C)Nc1nc(C)cc(N[C@@H](Cc2ccccc2)C(=O)NCCc2ccccc2)n1.O=C(O)C(F)(F)F (stereo partly drawn) | 11
COc1ccc(C(=O)C2CCN(CCCCNC(=O)c3ccc(NC(=O)c4cc(Cl)cc(Cl)c4)cc3)CC2)cc1 | 35
CN(C)CCN(Cc1ccc(-c2ccc(CNCCc3ccccc3)cc2)nc1)C(=O)CCC1CCCC1.O=C(O)C(F)(F)F | 98
O=C(O)C(F)(F)F.O=S(=O)(/C=C/c1ccccc1)N(Cc1ccc(-c2ccc(CNCCOc3ccccc3)cc2)cc1)CC1CCCCN1 (stereo not drawn) | 99
COc1ccc2ncc(C#N)c(CCN3CCC(NCc4ccc5c(c4)OCCO5)CC3)c2c1.Cl | 12

Compound | Inhibition [%]
Fc1ccccc1CNc1ncc(-c2ccsc2)c(-c2nccs2)n1 | 11
COc1ccc2ncc(F)c(CCN3CCC(CNC(=O)C(=O)c4c[nH]c5ccccc45)CC3)c2n1 | 48
CN1CCN(c2ncnc3ccc(NC(=O)Nc4ccc(Cl)c(Cl)c4)cc23)CC1 | 7
CC(C)(C)c1nn(-c2ccccc2)c2[nH]c(=O)c(CNC3CCCCC3)cc12 | 6
CC(=O)Nc1nc(C(=O)Nc2ccc(-c3ccc(-c4nc5cc(F)ccc5[nH]4)cc3)cc2)cs1 | 17
COc1ccc2cc(C(C)NC3CCN(c4cccc(NC(=O)c5ccncc5)c4)CC3)ccc2c1 (stereo not drawn) | 13
O=C(NC1CC1)C1CCN(Cc2cc3ccccc3n2Cc2ccc(Cl)cc2)CC1 | 16
CCOC(=O)C(NC(=O)c1ccc([N+](=O)[O-])o1)C(C)C (stereo not drawn) | 0
Cl.O=S(=O)(Nc1cc2c(cc1O)CCN(C1CCC1)CC2)c1ccc(Oc2ccc(F)cc2)cc1 | 20
COc1cc(Nc2ccnc3ccc(C(F)(F)F)cc23)cc(OC)c1OC | 15
Cc1ccc(F)c(OCC2CCCN(c3ccc(C(=O)NC4CC4)cn3)C2)c1 (stereo not drawn) | 3
CN(C)CCCNC(=O)c1ccccc1Sc1ccccc1C#N.Cl | 11
CCNc1cc(C(=O)N[C@@H](Cc2ccccc2)[C@H](O)CNC2(Cc3cccc(Cl)c3)CCC2)cc(N2CCCCS2(=O)=O)c1.Cl | 22
Cc1cccc(CCCNC(=O)CN(c2cccc(C(F)(F)F)c2)S(=O)(=O)c2ccc(C(F)(F)F)cc2)c1 | 9
CCN1CCN(CCNc2c3ccccc3nc3ccccc23)CC1.Cl | 45
CN1CCCc2ccc(NC(=O)Nc3ccc(Cl)c(Cl)c3)cc2C1 | 0
O=C(Nc1ccc(-c2nc3ccccc3[nH]2)cc1)c1ccc(S(=O)(=O)N2CCCCCC2)cc1 | 8
O=C(NCc1ccccc1)c1ccc(C(=O)NCC2CNCCO2)cc1.O=C(O)C(F)(F)F (stereo not drawn) | 4
COc1cc2c(cc1S(=O)(=O)c1ccc(NC(=O)c3ccc4ccccc4c3)cc1)CCN(C)CC2 | 2
CC(C)Oc1cc2c(cc1NS(=O)(=O)c1ccc(-c3ccc(Cl)cc3)cc1F)CCN(C)CC2.Cl | 29
